Assay outcomes as filed in PubChem BioAssay.
A3A deaminase: inhibitors of human APOBEC3A DNA deaminase. recombinant A3A, FAM/TAMRA ssDNA deamination fluorescence. inhibition, % at 20 µM. 330,000 tested, 0.41% active;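 active means at least 40% inhibition at 20 µM here, with at most 30% in a related deaminase screen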;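 further: plate controls were A3A with DMSO for no effect and wells lacking A3A enzyme for full effect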
Target sequence (P31941 whole entry, looked up): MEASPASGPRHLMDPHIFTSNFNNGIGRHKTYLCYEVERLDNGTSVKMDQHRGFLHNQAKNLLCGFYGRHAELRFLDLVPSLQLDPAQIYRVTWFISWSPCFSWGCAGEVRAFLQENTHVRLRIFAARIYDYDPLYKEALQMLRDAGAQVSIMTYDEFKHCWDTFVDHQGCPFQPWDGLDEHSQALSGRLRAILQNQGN
Yeast superoxide: yeast age-related superoxide inhibition as caloric restriction mimetic. superoxide response (% of plate mean), % at 10 µM. 330,000 tested, 0.18% active. S. cerevisiae aged cells, superoxide DHE fluorescence; hits give low values. AID 2690;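 active means superoxide response under a set limit, about three screen SD below normal, cut at about 65% in these data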;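 further: yeast aged for seven days with compound at 30 °C before DHE staining; 100% = average MFI of all compound-treated wells on the plate with controls excluded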
A3G deaminase: blocks human APOBEC3G single-stranded DNA deamination | Q9HC16 | recombinant A3G, ssDNA deamination FAM/TAMRA fluorescence | inhibition, % at 20 µM | 330,000 tested, 0.28% active;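 active means inhibition of at least 40% at 20 µM, with no more than 30% in the related APOBEC3A deaminase screen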;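 further: plate controls were DMSO wells with A3G for no effect and wells lacking A3G enzyme for full effect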
Target sequence (Q9HC16 whole entry, looked up): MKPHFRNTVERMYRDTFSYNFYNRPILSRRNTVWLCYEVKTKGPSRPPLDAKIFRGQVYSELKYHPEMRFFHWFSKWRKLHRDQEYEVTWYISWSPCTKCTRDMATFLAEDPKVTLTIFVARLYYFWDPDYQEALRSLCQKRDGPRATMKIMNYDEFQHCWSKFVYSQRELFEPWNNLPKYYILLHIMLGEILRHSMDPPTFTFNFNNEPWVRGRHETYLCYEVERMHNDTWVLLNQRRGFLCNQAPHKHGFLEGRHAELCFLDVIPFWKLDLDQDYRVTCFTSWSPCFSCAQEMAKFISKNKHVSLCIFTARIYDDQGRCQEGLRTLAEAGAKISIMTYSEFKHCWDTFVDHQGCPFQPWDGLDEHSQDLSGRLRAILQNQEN
PfM18AAP inh: blocks P. falciparum M18 aspartyl aminopeptidase. recombinant PfM18AAP, H-Glu-NHMec fluorogenic cleavage. inhibition, % at 7.35 µM. 290,000 tested, 1.2% active. AID 1822;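 active means inhibition above the campaign mean inhibition over all tested compounds plus 3 SD, cut at about 28% in these data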;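 further: 0% = plate median of test compound wells and 100% = 2 mM ZnCl2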
CendR NRP1 mod: NRP-1/CendR interaction modulation; FAM-RPARPAR peptide binding to NRP-1, fluorescence polarization; 360,000 tested, 0.85% active; AID 602438; inhibition, % at 25 µM;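 active means inhibition or corrected inhibition above about 18%, plus a signal ratio from 0.5 to 1.5, limit read from the data, passing the limit was not always enough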
ALR H2O2 inh: inhibitors of human sulfhydryl oxidase ALR; inhibition, % (test concentration not listed); purified ALR, DTT oxidation, H2O2 HRP-luminol luminescence; P55789; 290,000 tested, 3.8% active;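 active means mean replicate inhibition above about 79%, with every replicate also reaching it, limit read from the data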
A3A conf: APOBEC3A (human) deaminase inhibition, confirmed; 1,400 tested, 63% active; recombinant A3A, ssDNA deaminase UDG fluorescence assay; shares compounds with A3A deaminase; AID 493151; inhibition, % at 20 µM;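 active means inhibition reaching a set limit, 80% of the first screen's cutoff, at 20 µM in any replicate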;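 further: plate controls were DMSO wells with A3A for no effect and wells lacking A3A enzyme for full effect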
UDG ctr A3A: counter-screen for APOBEC3A inhibitors: UDG; shares compounds with A3A deaminase; inhibition, % at 20 µM; 1,000 tested, under 10 active; UDG counterscreen, FAM/TAMRA uracil oligo fluorescence; call rule not given here
* hit, by the source's call. In the library only some 5.2% were active in any assay of this set; here they are far more common.

`CC(C)C[C@H](N)c1cn([C@@H](CCCCN)C(=O)N2CCNCC2)nn1` gave A3A deaminase 3.3, Yeast superoxide 96.7, A3G deaminase -1.1, PfM18AAP inh 6.6, CendR NRP1 mod 10.4 and ALR H2O2 inh 2.5.
Screening O=C(CCC(=O)Nc1ccccc1Cl)NNC(=O)C1CCCCC1 returned A3A deaminase 1.5, Yeast superoxide 74.2, A3G deaminase 2.7, CendR NRP1 mod 13.0 and ALR H2O2 inh 2.0.
For O=C(CN1C(=O)NC2(CCSC2)C1=O)NCc1ccccc1 (stereo not given) the results were A3A deaminase 84.2*, Yeast superoxide 96.3, A3G deaminase -9.5, PfM18AAP inh 0.2, CendR NRP1 mod 13.7, ALR H2O2 inh -23.3, A3A conf -6.4 and UDG ctr A3A -2.0.
Cc1nc(CSc2nsc(/C=C/N(C)C)c2C#N)cs1 was read as PfM18AAP inh 1.1 and CendR NRP1 mod -88.0.
COc1cc2c(cc1OC)CN(c1nc(CN3CCCCC3)nc3sc4c(c13)CCCC4)CC2 was read as A3A deaminase 1.3, Yeast superoxide 106.4, A3G deaminase -4.8, PfM18AAP inh 2.7, CendR NRP1 mod -6.7 and ALR H2O2 inh -11.3.
CC(=O)NC(CC(=O)NC1CCCCCC1)c1ccccc1 (stereo not given) was read as A3A deaminase 45.5*, Yeast superoxide 88.2, A3G deaminase -4.1, PfM18AAP inh 1.9, CendR NRP1 mod -4.0, ALR H2O2 inh -2.8, A3A conf 32.3* and UDG ctr A3A -1.6.
CN1/C(=C\C=[N+](C)c2ccccc2)C(C)(C)c2ccccc21 was read as A3A deaminase 56.2*, Yeast superoxide 104.2, A3G deaminase 13.0, PfM18AAP inh -1.5, CendR NRP1 mod -0.7, A3A conf 77.5* and UDG ctr A3A -33.3.
For COC(=O)C1=C(C)N(Cc2ccccc2)C(=NCC(C)C)N[C@H]1c1cccc(C(F)(F)F)c1 the results were A3A deaminase 48.5*, Yeast superoxide 96.0, A3G deaminase 16.0, CendR NRP1 mod 5.0, ALR H2O2 inh -13.9, A3A conf 74.8* and UDG ctr A3A 2.8.
`Cc1ccccc1NC(=O)CSc1ccsc1[N+](=O)[O-]` gave A3A deaminase 48.5*, Yeast superoxide 116.0, A3G deaminase 18.9, PfM18AAP inh -1.0, CendR NRP1 mod 4.8, ALR H2O2 inh 24.9 and A3A conf 42.4*.
CCOc1ccc2c(c1)C(NC(C)=O)C(=O)N2CCN1CCOCC1 (stereo not given) was read as A3A deaminase -3.2, Yeast superoxide 174.3, A3G deaminase -6.7, PfM18AAP inh 20.1, CendR NRP1 mod -34.2 and ALR H2O2 inh -0.2.
C/C(=N/Nc1nc(C)cc(C)n1)c1ccc(Br)cc1 was read as A3A deaminase -5.9, Yeast superoxide 96.8, A3G deaminase -6.4, PfM18AAP inh 1.0, CendR NRP1 mod 1.0 and ALR H2O2 inh 1.4.
For CC(C)c1ccc(CCNC(=O)CCNC(=O)c2ccc(Br)cc2)cc1 the results were A3A deaminase 1.7, Yeast superoxide 112.3, A3G deaminase -3.9, PfM18AAP inh -15.7, CendR NRP1 mod 13.8 and ALR H2O2 inh 13.7.
`COc1ccc(N=Nc2[nH]c3ccc(C)cc3c2O)cc1` gave A3A deaminase 75.0*, Yeast superoxide 92.4, A3G deaminase 21.1, PfM18AAP inh 0.8, CendR NRP1 mod -12.6, ALR H2O2 inh -8.9, A3A conf 52.4* and UDG ctr A3A 0.0.
O=C1OCC(c2ccccc2)=C1c1ccccc1 was read as A3A deaminase 2.0, Yeast superoxide 97.0, A3G deaminase -11.6, PfM18AAP inh -2.2, CendR NRP1 mod -15.1 and ALR H2O2 inh -10.5.
`CC(C)CN(C(=O)COC(=O)c1cc2c(s1)CCC2)C1CCS(=O)(=O)C1` (stereo not given) gave A3A deaminase 45.0*, Yeast superoxide 104.1, A3G deaminase 18.3, PfM18AAP inh 7.3, CendR NRP1 mod 3.0, ALR H2O2 inh -6.6 and A3A conf 44.4*.
For O=C(O/N=C\c1ccc(N2CCOCC2)c([N+](=O)[O-])c1)c1ccccc1Cl the results were A3A deaminase -3.8, Yeast superoxide 100.2, A3G deaminase -6.0, PfM18AAP inh 7.7, CendR NRP1 mod -6.8 and ALR H2O2 inh -10.4.
`CC1CC(C)CN(C(=O)c2ccc(C(=O)c3ccccc3)cc2)C1` (stereo not given) gave A3A deaminase -3.4, Yeast superoxide 102.9, A3G deaminase -13.4, CendR NRP1 mod -12.1 and ALR H2O2 inh -4.8.
Screening Cc1ccc2[nH]cc(/C=C/c3cc[n+](C)cc3)c2c1 returned A3A deaminase 48.9*, Yeast superoxide 92.9, A3G deaminase -14.4, PfM18AAP inh 11.1, CendR NRP1 mod 143.1, ALR H2O2 inh 98.3*, A3A conf 67.0* and UDG ctr A3A -8.3.
`CC1CC(C)CN(CCCNS(=O)(=O)c2cc(Br)cc3c2N(C(=O)C2CC2)CC3)C1` (stereo not given) gave A3A deaminase 2.2, Yeast superoxide 88.0, A3G deaminase -2.1, PfM18AAP inh 0.6, CendR NRP1 mod 16.1 and ALR H2O2 inh -0.4.
Screening COC(=O)c1ccc(/C=N/Nc2nc(-c3ccccc3)cs2)cc1 returned A3A deaminase -1.3, Yeast superoxide 113.3, A3G deaminase -0.9, PfM18AAP inh 9.2, CendR NRP1 mod -1.9 and ALR H2O2 inh 69.7.
Screening Cc1c(NC(=O)c2ncn[nH]2)cccc1-c1nc2ccccc2s1 returned A3A deaminase 75.1*, Yeast superoxide 105.8, A3G deaminase 25.4, PfM18AAP inh 0.5, CendR NRP1 mod -6.1, ALR H2O2 inh 8.9, A3A conf 71.5* and UDG ctr A3A 3.0.
`CS(=O)(=O)c1ccc(CNC(=O)C2(C(F)(F)F)C/C(=C/CCO)CCCO2)cc1` (stereo not given) gave A3A deaminase -4.8, Yeast superoxide 95.8, A3G deaminase -13.5, CendR NRP1 mod 4.5 and ALR H2O2 inh 5.2.
CCn1c(SCC(=O)NC2CCCC2)nnc1-c1ccncc1 was read as A3A deaminase -0.7, Yeast superoxide 92.8, A3G deaminase -9.0, PfM18AAP inh -1.4, CendR NRP1 mod 7.6 and ALR H2O2 inh -14.4.
